# CtBP-E1A blk – qHTS Assay for Inhibitors of the CtBP/E1A Interaction; CtBP / adenovirus E1A interaction (AlphaScreen); AlphaScreen GST-E1A/His-CtBP binding, 1536-well; hits give low values; activity change, % (test concentration not listed); hit rate 0.49% among 340,000; in the data active = activity change below about -65%; inconclusive = mostly about -30% to -63%; also: % is scaled to controls: 0 for no effect and ±100 for the full control effect
#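 Homogeneous bead-based format: GST-tagged E1A captured on glutathione donor beads, His-tagged CtBP on nickel acceptor beads; compounds precede bead addition by 2 h at 37 °C.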
# TDP1 block – qHTS Assay for Inhibitors of Tyrosyl-DNA Phosphodiesterase (TDP1) | Tyrosyl-DNA phosphodiesterase 1 (Homo sapiens), Q9NUW8 | recombinant TDP1, AlphaScreen DNA substrate cleavage | Potency, µM (titrated, usually from 130 µM), for the others: at the highest dose activity change, negative = inhibition, actives largely listed as inhibitors | hit rate 0.28% among 350,000 | AID 485290, 2010; also: potency is read from the fitted curve at half-maximal effect; % is scaled to controls: 0 for no effect and ±100 for the full control effect; nearly all actives have a fitted effect of over 40% in size
#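 Enzyme-compound mixtures sat 15 min at room temperature, followed by a 5 min reaction with 15 nM final substrate and 10 min with AlphaScreen beads. Recombinant human Tdp1 was used at 1 nM final.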
# JMJD2A Tudor inh – qHTS Assay for Inhibitors of JMJD2A-Tudor Domain | Potency, µM (titrated, usually from 114 µM), for inactives: at the highest dose activity change, negative = inhibition, most hits filed as inhibitors | AlphaScreen JMJD2A-Tudor / H3K4me3 peptide binding | hit rate 4.4% among 390,000; also: potency is read from the fitted curve at half-maximal effect; % is scaled to controls: 0 for no effect and ±100 for the full control effect; nearly all actives have a fitted effect of over 50% in size
# BAZ2B block – qHTS Assay for Inhibitors of BAZ2B. Bromodomain adjacent to zinc finger domain protein 2B (Homo sapiens), Q9UIF8. AlphaScreen BAZ2B-H3K14Ac peptide displacement. Potency, µM (series often up to 114 µM), for inactives: top-dose activity change, negative = inhibition, usual class: inhibitors. hit rate 4.4% among 360,000; also: potency is read from the fitted curve at half-maximal effect; % is scaled to controls: 0 for no effect and ±100 for the full control effect; nearly all actives have a fitted effect of over 60% in size
#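 AlphaScreen displacement of biotin-H3(5-23)K14Ac peptide (50 nM final) from BAZ2B (50 nM final) in PBS pH 7.4, 0.01% Tween-20; complex preformed 30 min RT, then compounds (top 110 uM) 30 min RT, beads 20 min dark.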
# Six1-Eya2 inh – qHTS Assay for Inhibitors of the Six1/Eya2 Interaction | activity change, % (test concentration not listed) | hit rate 0.56% among 360,000 | AlphaScreen GST-Six1/His-Eya2 binding, biochemical; hits give low values; in the data active = activity change below about -65%; inconclusive = mostly about -30% to -63%; also: % is scaled to controls: 0 for no effect and ±100 for the full control effect
#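 Homogeneous AlphaScreen proximity assay pairing GST-Six1 with His-tagged Eya2 (added as 5X mix: 250 nM and 500 nM) in 50 mM Tris pH 8.0, 300 mM NaCl, 1 mM TCEP. Glutathione donor and nickel acceptor beads; 1 h, 37 °C, dark.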
# HP1b binding inh – HTS for Inhibitors of HP1-beta Chromodomain Interactions with Methylated Histone Tails | Chromobox protein homolog 1 (Homo sapiens), P83916 | AlphaScreen HP1-beta / biotin-H3K9me3 peptide binding | Potency, µM (series often up to 114 µM), for inactives: at the highest dose activity change, negative = inhibition, actives largely listed as inhibitors | hit rate 0.56% among 390,000 | AID 540317, 2011; also: potency is read from the fitted curve at half-maximal effect; nearly all actives have a fitted effect of over 70% in size
#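 Compound inhibition of the preformed complex between 50 nM HP1-beta and 50 nM biotinylated H3K9me3 peptide was read by AlphaScreen. Buffer was PBS pH 7.4 with 0.01% Tween-20. Incubations ran 30 min at room temperature, with 10 ug/mL donor/acceptor beads.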
# * marks the source's active call; other numbers are inactive results; ? = inconclusive; . = not tested or not shown; [ ] = remark or other dose. An excerpt weighted towards active compounds, which were near 5.3% of everything screened. Unless noted, calls follow the shape of the dose curve; as a rule, active = well fitted inhibition curve with a large enough effect; inconclusive = small, poorly fitted or top-dose-only effect; inactive = no such curve, though single readings can be large or run the other way.
SMILES,CtBP-E1A blk,TDP1 block,JMJD2A Tudor inh,BAZ2B block,Six1-Eya2 inh,HP1b binding inh
Oc1ccc(N2CCN(Cc3cc4c(cc3Br)OCCO4)CC2)cc1,-26,.,35µM*,40µM*,-18,?
COc1ccc(O[C@H]2C=C[C@@H](c3ccccc3)O[C@H]2COC(=O)CC/C(C)=N\O[C@@H](C)c2cn([C@H](CO)Cc3ccccc3)nn2)cc1,.,8%[21 µM],.,.,.,.
CCC1CN(C(=O)N2CCC(C(=O)NCCc3ccc(Cl)cc3)CC2)c2ccccc2O1 (stereo not drawn),.,-3%,-10%,-16%,.,33%
COc1ccc(CN(C(=O)c2ccc(-c3ccccc3)[nH]2)C(C(=O)NCC2CCCO2)c2ccc(C)o2)cc1 (stereo not drawn),-22,5%,?,45µM*,?,-18%
Cc1ccc(C)c(NC(=O)CSc2nnc(-c3ccccc3)n2N)c1,-1,4%,-6%,-3%,-1,31%
N#Cc1nc(NCCO)nc(Nc2ccccc2)n1,.,20%,-28%,.,.,.
CC(=O)N1CN(Cc2ccccn2)Cc2c1sc1c2CCCC1,?,3%,40µM*,28µM*,-74*,28%
COc1cc(OC)c(OC)cc1CN1CCN(Cc2ccc(SC)cc2)CC1,.,-2%,20µM*,40µM*,-3,?
CCOc1cc(CN2CCCCC2)ccc1OC,2,4%,-14%,4%,5,10%
C(=N\N1CCN(Cc2cccc3ccccc23)CC1)/c1cccs1,-19,8%,40µM*,13µM*,?,?
CC1=NN(C(N)=S)C(=O)C1N=Nc1ccccc1 (stereo not drawn),.,7%,-19%,2%,1,26%
S=C(NCCCCN(Cc1ccc(Cl)cc1)c1ccc(Br)cn1)NCCCc1cnc[nH]1,.,.,45µM*,.,.,25µM*
Cc1cc(Oc2c(C(F)(F)F)oc3c(CN4CCC(C)CC4)c(O)ccc3c2=O)cc(C)c1Cl,.,1%,-10%,0%,.,24%
Cc1ccccc1CN1CCN(C(=O)c2cccc3ccccc23)CC1,4,.,25µM*,56µM*,-4,?
CC1CCCN(CCCNC(=O)c2coc3nc4ccccc4nc23)C1 (stereo not drawn),9,5%,-10%,10%,-1,39%
COC(=O)c1n[nH]n(-c2ccccc2)c1=O,.,2%,7%,-13%,.,27%
CN(CC(=O)Nc1cccc(F)c1)C(=O)c1ccc(COc2ccccc2)cc1,-9,.,-7%,-9%,-70*,3%
CN(CCOc1ccc(Cl)c(Cl)c1)Cc1ccccc1,46,.,20µM*,?,8,-23%
CC(C)(C)N1C(=O)c2ccccc2NC(=O)N1Cc1ccccc1,5,-2%,-1%,-12%,0,37%
[N-]=[N+]=CC(=O)CC(c1ccccc1)N1C(=O)c2ccccc2C1=O (stereo not drawn),-13,8%,50µM*,32µM*,-17,17%
COc1ccc(Cc2ccccc2C(=O)O)cc1,-5,.,-10%,.,8,9%[57 µM]
COCCCNc1nc(=S)[nH]c2cc(OC)c(OC)cc12,-95*,3%,-23%,-26%,-90*,34%

# Bioassay records: PubChem, National Center for Advancing Translational Sciences (NCATS)
